Data: the supplement of paper PMC6555819

System: RXRa homodimer (NR concentration 180 nM)
Experiment: PBM binding z-score (relative to random genomic background probes); higher = stronger binding; sequences stand for … in GC…GCGATTGACAGCGTAGAATGAAGG
In short: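 Each nuclear receptor dimer, without ligand, was incubated for 1 h on custom Agilent 4×180K protein-binding microarrays. Binding was detected with antibodies against each partner (one per run), and scanned fluorescence was regression-normalized. The binding z-scores are referenced to random human genomic background probes.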

Row | Sequence | PBM binding z-score
1 | CCTCGGAGGACAGAAGGTCAGAACTGTCCGCTTT | 1.43
2 | CCTTACGGGTCAAGGTTATAGCGCGGGTGGTACG | 5.01
3 | CCGACTGGGGCAGAAAGGTTTCCATACCATCCGG | -0.284
4 | TTACCAAGGTGAAAGGTTGTTGATGCACGCCTTG | 2.58
5 | GCAGACAGGTAAAACGCAGGTAACTCAGGGTGGC | 0.223
6 | AGTCAAAGTTCATGACGAGGTAACGTAAAGCACG | 4.9
7 | ATATGTAGGTTAATGGTCATTCAGGTTGGTTCGC | 1.14
8 | ACTATTAGTTGAGACAAGGGCAACCGATAGGTTG | 0.407
9 | CCGACTGGGGCATAAAGTTACCATAAGCCAGCCC | 0.0317
10 | CGTCCACGGTCATAGGAGGTCAGTGAAGACAGAT | 2.05
11 | TAGCCTTGGTCATGGGCCAGTATACCACGCGAAC | 0.297
12 | TCTGCTAGGTCAACGATGATCAGCTAATCTGCTA | 2.78
13 | CCAGACAGGTGAAAGGTACCTCAGTCTGGTACGC | 1.32
14 | ATATGTAGGTTATCGGGTTATTCAGTTTGCGCAT | 1.6
15 | TCTTGTAGATCAAAGGATAAGAAAGCCGAAGCCT | 0.0933
16 | TCTTGTAGATCAGCAGGTTAAGGAAGCTGGCCAA | 0.329
17 | GTGACTGGGGCAAAGCAGGTTACCATAAGGTTGG | 0.875
18 | ACAGACAGGTCAGTGAAGGTAACTCAGCTGGACG | 2.23
19 | ACTATTAGTTGACTTAGGGAAACCGATACGACGC | 0.147
20 | CCGTACGGGTCACGAGGTTATAGCACGACGAGCG | 7.62
21 | TCAAGTTGGTCACGGAGGTCACACACGACGGGTA | 4.68
22 | CCAGACGGGTGAAAGGTAACTCAGTCTGGTACGC | 1.81
